From PubChem BioAssay AID540303 (National Center for Advancing Translational Sciences (NCATS), 2011) come the findings set out here.

In all, about 330,000 compounds went through this assay and about 1,000 (0.3%) were called active. Roughly 3% stayed inconclusive and do not appear here. Calls come from the whole dose curve; as a rule, active = well fitted inhibition curve with a large enough effect; inconclusive = small, poorly fitted or top-dose-only effect; inactive = no such curve, though single readings can be large or run the other way; tested in mouse RAW 264.7 cells. What follows is part of a selection rich in actives, with near analogues and random picks from the rest. A call without a number means that no potency is given here.
Potency is the fitted concentration of half-maximal effect.

This test can be described thus: qHTS for Inhibitors of Cell Surface uPA Generation. Note: nearly all actives have a fitted effect of over 55% in size. The following applies: cell surface uPA generation assay; series mostly up to 38.3 µM. The source says: The overall objective of this project is to perform a quantitative high throughput screen (qHTS) to identify novel compounds that inhibit the generation of cell surface urokinase activity. The urokinase plasminogen activator (uPA) is one of the two primary endogenous systems that mediate plasminogen activation into plasmin. Members of this system, including uPA and its receptor (uPAR), are overexpressed in several malignant tumors. This system plays a major role in adhesion, migration, invasion and metastasis of cancer cells. Small molecule inhibitors of the uPA system will serve as probes to understand the molecular mechanisms of the uPA cascade and better understanding the microenvironmental circumstances that facilitate the activation of plasminogen by uPA, and finally may provide novel candidate agents for anticancer drug therapy.
[…] […] Upon inhibition of the uPA activation cascade, the subsequent cell surface uPA activity-dependent translocation of LF into the cytoplasm is inhibited. ATP-Lite is used to measure intracellular ATP concentrations, which remain increased if LF entry into the cytoplasm is inhibited. This validation assay was performed using a small set of validation compounds.
NIH Chemical Genomics Center [NCGC]
NIH Molecular Libraries Probe Centers Network [MLPCN]
Assay Submitter (PI): Thomas Bugge, National Institute of Dental and Craniofacial Research, NIH
Cultured RAW 264.7 were dispensed into 1536-well clear bottom, white walled tissue culture plates at a density of 4000 cells/well and were incubated overnight (12-16 h) at 37 C in a 5% CO2 incubator. Serially diluted compounds in 23 nl DMSO were added to cells. […] Compound and reagent-treated plates were incubated for 24 h at 37 C in a 5% CO2 incubator. Perkin Elmer ATPlitetrade mark 1 step (3 ul) was then added to each well. Luminescence was detected using a Perkin Elmer ViewLuxtrade mark plate reader.
1.Dispensing RAW 264.7 cells into 1536-well, white walled tissue culture plates at a density of 4000 cells/well (4 uL).
2.Incubation at 37 C in a 5% CO2 incubator overnight.
3.Serially diluting compounds (1:5 serial dilution; 0.0024 uM to […] final concentration) in 23 nl DMSO.
5.Incubating the compound and reagent-treated plates for 24 hours at 37 C in a 5% CO2 incubator.
6.Adding ATP-Lite (3 ul).
7.Reading plates by ViewLux with an exposure length of 5 seconds.
In general terms: Quantitative high-throughput screening tests each substance at several concentrations.
For the compound `NNc1cccc(C=Cc2ccccc2)cc1=O`, the Potency result is “inactive”.
As to `Cc1cccc(N2C(=O)c3cccnc3C2=O)c1`, the Potency result is “inactive”.
The entry for `NC1=NOC(=O)C1C1CCCCC1` (stereo not given) is “inactive”.
The entry for `COc1ccc(-c2nnc(-c3ccc4ccccc4c3)o2)cc1` is “inactive”.
The entry for `COc1cccc2c1C(=O)c1c(O)c3c(c(O)c1C2=O)CC(O)(C(C)=NNC(=O)c1ccc(Cl)c(Cl)c1)CC3OC1CC(N)C(O)C(C)O1` (stereo not given) is “inactive”; for `CC(Nc1ccc([N+](=O)[O-])cc1[N+](=O)[O-])c1ccccc1` (stereo not given) it is “inactive”; for `COc1cccc(/C=C/C(=O)Nc2ccc3c(c2)OCCO3)c1` it is 2.82 µM (active).
Turning to `Cc1ccc2c(c1)C1CN(C)CCC1N2S(=O)(=O)c1cccc(F)c1` (stereo not given), the Potency result was “inactive”.
The entry for `CNN/C(N=Cc1ccc([N+](=O)[O-])s1)=N\S(=O)(=O)c1cc(C)c(Cl)cc1SCc1ccccc1` is “inactive”.
Under `COc1ccc(CNC(=O)C2CCCC2)cc1` stands “inactive”; under `O=C(N/N=C/c1cccc(O)c1)c1cc2c(ccc3ccccc32)o1`, “inactive”; under `COC(=O)c1cc(OCC(=O)NC2CCCc3ccccc32)cc(C(=O)OC)c1` (stereo not given), “inactive”.
Under `Cc1ccc2nc(-c3ccc(Br)cc3)cn2c1` stands 2.82 µM (active).
For `NS(=O)(=O)c1cccnc1Nc1cccc(Cl)c1`, the Potency entry was “inactive”.
Under `O=C(NCC1(N2CCCCC2)CCCCC1)c1cccc(S(=O)(=O)Nc2ccccc2Cl)c1` stands “inactive”; under `COc1cc(SC)ccc1C(=O)Nc1nc(C)cs1`, 0.891 µM (active); under `COc1ccc(-c2ccc3c(c2)[C@@H]2C[C@H](N(C)S(=O)(=O)c4ccccc4)[C@H]([C@H](C)O)C(=O)N2CC3)cc1`, “inactive”.
As for `CN(C(=O)c1cc2c(=O)n3ccccc3nc2s1)C1CCCCC1`, the Potency result is “inactive”.
Regarding `Cc1csc(NC(=O)c2ccc(C)s2)n1`, the Potency result was “inactive”.
The figure for `CCN(CC)CCNC(=O)c1ccc(NC(=O)c2cc(-c3ccncc3)nc3ccccc23)cc1` is 10 µM (active); for `CN(C)C(CNC(=O)c1cc2ccccc2o1)c1ccccc1` (stereo not given) it is “inactive”.
`COc1cc(/C=C/c2ccc(/C=C/c3cc(OC)c(OC)c(OC)c3)cc2)cc(OC)c1OC`: the Potency result is “inactive”.
On to `CCCC(O)(c1ccccc1)C(c1ccccc1)c1ccccn1` (stereo not given), for which the Potency result was “inactive”.
Under `O=C(Cc1ccc([N+](=O)[O-])cc1)NCCc1ccc2c(c1)OCO2` stands “inactive”.
As to `Cc1c[n+]([O-])ccc1[N+](=O)[O-]`, the Potency entry is “inactive”.
The entry for `CN(O)C(=S)c1ccccc1` is “inactive”; for `CCCOc1ccc(Cn2ccnc2)cc1[N+](=O)[O-]` it is “inactive”.
Under `CN1CCN(CCCNC(=O)c2ccc(/C=C3\Oc4ccccc4N(Cc4ccc(Cl)cc4)C3=O)cc2)CC1` stands “inactive”; under `COc1cccc(CNC(=O)c2nnn(CC(=O)Nc3cc(C)ccc3C)c2N)c1`, “inactive”; under `CCOC(=O)c1c(C)[nH]c2c1-c1ccccc1C(=O)C2=O`, 5.62 µM (active).
